Measurements reported in PubChem BioAssay AID624136 (Broad Institute, 2012).
About 75 (0.4%) of roughly 17,000 compounds were called active. This is one part of a sample in which actives are shown more often than they occur.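 Rule for the calls: active = compounds whose four printed spots each glow above background more than chance allows, each with a p-value under 7%; inactive = the rest.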

These compounds were tested on mutant tumor protein p53 (GST-tagged), Homo sapiens (assay: binders of human mutant p53, primary screen, biochemical, small molecule microarray, anti-GST fluorescence (AID 624136)). Settings: small molecule microarray binding.

SMILES	outcome
CC(C)NC(=O)N(C)C[C@@H]1OCCCC[C@@H](C)Oc2ccc(NC(=O)Cc3ccccc3)cc2C(=O)N([C@H](C)CO)C[C@H]1C	inactive
CCC(=O)O[C@]1(C(=O)CCl)[C@@H](C)CC2C3CCC4=CC(=O)C=C[C@]4(C)[C@@]3(F)[C@@H](O)C[C@@]21C (stereo not given in full)	inactive
C[C@H](CO)N1C[C@H](C)[C@H](CN(C)Cc2ccccc2)OCCCC[C@H](C)Oc2ccc(NC(=O)CCC(F)(F)F)cc2C1=O	inactive
C[C@@H]1CCCCO[C@H](CN(C)Cc2ccccc2)[C@@H](C)CN([C@H](C)CO)C(=O)c2cc(NS(C)(=O)=O)ccc2O1	inactive
COc1ccc(C#Cc2ccc3c(c2)[C@]2(C(=O)N3)[C@H](c3ccccc3OCCO)N3[C@H](c4ccccc4)[C@H](c4ccccc4)OC(=O)[C@H]3[C@@H]2C(=O)N2CCCCCCC2)cc1	active
C=C1C[C@@H]2COC(=O)[C@]2(Cc2ccc3ccccc3c2)C1	inactive
CCO/C([O-])=N\c1c[n+](N2CCOCC2)no1	inactive
C[C@@H]1CCCCO[C@H](CN(C)Cc2ccccc2)[C@@H](C)CN([C@H](C)CO)C(=O)c2cc(NS(=O)(=O)c3ccc(Cl)cc3)ccc2O1	inactive
Cc1noc(C)c1NC(=O)Nc1ccc2c(c1)CC(=O)N([C@H](C)CO)C[C@@H](C)[C@@H](CN(C)Cc1ccncc1)O2	inactive
CCc1ccc2c(c1)c1nc3ccccc3nc1n2CC(=O)OC	inactive
C[C@H](CO)N1C[C@H](C)[C@@H](CN(C)CC2CC2)Oc2ccc(NS(=O)(=O)c3cn(C)cn3)cc2CC1=O	inactive
COC(=O)c1c(C)n(CCNc2ccc([N+](=O)[O-])cc2)c2ccc(O)cc12	inactive
C[C@H](CO)N1C[C@H](C)[C@@H](CN(C)Cc2ccc(C(=O)O)cc2)Oc2ccc(NC(=O)Cn3cnnn3)cc2CC1=O	inactive
C[C@@H]1CN([C@@H](C)CO)C(=O)c2cccc(NS(=O)(=O)c3ccc(F)cc3)c2O[C@H]1CN(C)C(=O)NC1CCCCC1	inactive
CC(C)NC(=O)N(C)C[C@@H]1Oc2ccc(NC(=O)C3CC3)cc2C(=O)N([C@@H](C)CO)C[C@H]1C	inactive
C[C@@H]1CCCCO[C@H](CN(C)S(=O)(=O)c2cccs2)[C@H](C)CN([C@@H](C)CO)C(=O)c2cc(NS(=O)(=O)c3cccs3)ccc2O1	inactive
O=C1O[C@H](c2ccccc2)[C@H](c2ccccc2)N2[C@H]1[C@@H](C(=O)N1CCN(c3ncccn3)CC1)[C@]1(C(=O)Nc3ccccc31)[C@H]2c1ccc(OCCO)cc1	inactive
C[C@H](CO)N1C[C@H](C)[C@H](CN(C)C)Oc2c(NC(=O)C3CCOCC3)cccc2C1=O	inactive
C[C@H]1CN([C@@H](C)CO)C(=O)Cc2cc(NC(=O)Nc3cccc4ccccc34)ccc2O[C@H]1CN(C)CC1CC1	inactive
C[C@@H]1CN([C@H](C)CO)C(=O)Cc2cc(NC(=O)C3CC3)ccc2O[C@H]1CN(C)Cc1ccc(Cl)c(Cl)c1	active

SMILES	outcome
O=c1cc(CSc2nnnn2-c2ccccc2)[nH]c(=S)[nH]1	inactive
COc1cc([C@H](Cc2ccccc2)NC(C)=O)oc(=O)c1	inactive
COc1ccc(C#Cc2ccc3c(c2)[C@]2(C(=O)N3)[C@H](C(=O)N3CCCCCCC3)[C@H]3C(=O)O[C@H](c4ccccc4)[C@H](c4ccccc4)N3[C@@H]2c2ccc(O)cc2)cc1	inactive
Cc1cc(C(=O)Nc2cccc3c2O[C@@H](CN(C)C(=O)Nc2ccc(F)cc2)[C@H](C)CN([C@@H](C)CO)C3=O)n(C)n1	inactive
C[C@@H]1CCCCO[C@H](CN(C)S(=O)(=O)c2ccccc2)[C@H](C)CN([C@@H](C)CO)C(=O)c2cc(N(C)C)ccc2O1	inactive
Cc1noc(C)c1NC(=O)Nc1cccc2c1O[C@@H](CN(C)Cc1ccc(C(F)(F)F)cc1)[C@@H](C)CN([C@@H](C)CO)C2=O	inactive
CCN1CCN(S(=O)(=O)c2cc(OCC(N)=O)c(C)cc2Cl)CC1	inactive
Cc1noc(C)c1S(=O)(=O)Nc1ccc2c(c1)C(=O)N([C@@H](C)CO)C[C@@H](C)[C@@H](CN(C)Cc1ccccc1)OCCCC[C@H](C)O2	inactive
COc1ccc(NC(=O)Nc2cccc3c2O[C@@H](CN(C)Cc2ccncc2)[C@H](C)CN([C@H](C)CO)C3=O)cc1	inactive
COc1ccc(S(=O)(=O)Nc2ccc3c(c2)CC(=O)N([C@H](C)CO)C[C@H](C)[C@@H](CN(C)C)O3)cc1	inactive
COc1ccc(S(=O)(=O)N(C)C[C@H]2OCCCC[C@@H](C)Oc3ccc(NC(=O)CCC(F)(F)F)cc3C(=O)N([C@@H](C)CO)C[C@H]2C)cc1	inactive
Cc1noc(C)c1S(=O)(=O)N(C)C[C@@H]1Oc2ccc(NC(=O)C3CC3)cc2CC(=O)N([C@@H](C)CO)C[C@@H]1C	inactive
C[C@H]1CN([C@@H](C)CO)C(=O)Cc2cc(NC(=O)NC3CCCCC3)ccc2O[C@H]1CN(C)S(=O)(=O)c1ccccc1	inactive
C[C@@H]1CN([C@@H](C)CO)C(=O)c2cc(NS(=O)(=O)c3ccccc3)ccc2O[C@@H](C)CCCCO[C@H]1CN(C)S(=O)(=O)c1cccs1	inactive
COc1ccc(NC(=O)Nc2ccc3c(c2)C(=O)N([C@H](C)CO)C[C@H](C)[C@@H](CN(C)S(=O)(=O)c2ccc(OC)cc2)OCCCC[C@H](C)O3)cc1	inactive
Cc1ccc(-c2cc(C(F)(F)F)n3nc(C(=O)NCCN4CCOCC4)c(Cl)c3n2)cc1	inactive
C[C@H](CO)N1C[C@H](C)[C@H](CN(C)S(=O)(=O)c2cn(C)cn2)Oc2c(NC(=O)c3ccncc3)cccc2C1=O	inactive
C[C@@H]1CCCCO[C@H](CN(C)C(=O)c2ccccc2)[C@H](C)CN([C@@H](C)CO)C(=O)c2cc(NC(=O)Nc3ccc4c(c3)OCO4)ccc2O1	inactive
C[C@H](CO)N1C[C@H](C)[C@@H](CN(C)Cc2ccc(Cl)c(Cl)c2)Oc2c(NC(=O)C3CCCCC3)cccc2C1=O	inactive
Cc1noc(C)c1S(=O)(=O)N(C)C[C@H]1Oc2ccc(NC(=O)CCN3CCOCC3)cc2CC(=O)N([C@H](C)CO)C[C@H]1C	inactive
